From the supplement of paper PMC6411743
± gives the standard deviation of the averaged measurements. Of roughly 5,400 targets only a part is listed; those with the largest changes were picked by preference.

Compound: Nc1nc2c(ncn2[C@@H]2O[C@H](COP(=O)(O)OP(=O)(O)OP(=O)(O)O)[C@@H](O)[C@H]2O)c(=O)[nH]1 [guanosine triphosphate]
Test: NP40-soluble protein abundance relative to vehicle (solubility fold change) (ratio); higher = more soluble protein in presence of GTP
Summary of the method: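 Eight concentrations, 0.1 to 10 mM, were tested on Jurkat crude lysate for 10 min at room temperature and then 3 min at 37 °C, in three independent experiments. The lysate was solubilised with 0.8% NP40 and benzonase, ultracentrifuged, and the supernatant TMT-labelled for LC-MS/MS. Each value is the fold change against the detergent-processed vehicle in its own replicate, from vsn-normalised intensities.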

Sequence of UniProt P17987 (P17987 whole entry, one chain of several): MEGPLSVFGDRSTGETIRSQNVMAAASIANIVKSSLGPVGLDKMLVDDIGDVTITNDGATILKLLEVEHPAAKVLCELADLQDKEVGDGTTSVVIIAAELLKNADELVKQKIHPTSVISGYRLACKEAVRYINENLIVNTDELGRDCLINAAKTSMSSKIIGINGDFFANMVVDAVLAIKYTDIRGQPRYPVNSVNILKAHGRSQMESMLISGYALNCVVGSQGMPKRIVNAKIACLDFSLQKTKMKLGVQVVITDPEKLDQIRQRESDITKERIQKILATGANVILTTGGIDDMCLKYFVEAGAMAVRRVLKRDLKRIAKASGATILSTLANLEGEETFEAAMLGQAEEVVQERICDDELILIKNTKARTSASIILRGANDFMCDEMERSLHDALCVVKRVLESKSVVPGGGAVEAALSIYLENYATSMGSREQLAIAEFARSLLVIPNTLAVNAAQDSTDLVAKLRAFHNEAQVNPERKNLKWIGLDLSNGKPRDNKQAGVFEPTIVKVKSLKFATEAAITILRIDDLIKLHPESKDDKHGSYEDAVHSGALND
Sequence of UniProt P02792 (P02792 whole entry, one chain of several): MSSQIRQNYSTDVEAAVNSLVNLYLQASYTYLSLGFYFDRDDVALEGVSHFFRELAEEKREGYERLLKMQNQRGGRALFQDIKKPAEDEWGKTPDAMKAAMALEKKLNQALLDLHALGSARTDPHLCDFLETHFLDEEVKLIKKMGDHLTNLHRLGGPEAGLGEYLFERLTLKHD
Sequence of UniProt Q53GL7 (Q53GL7 whole entry, one chain of several): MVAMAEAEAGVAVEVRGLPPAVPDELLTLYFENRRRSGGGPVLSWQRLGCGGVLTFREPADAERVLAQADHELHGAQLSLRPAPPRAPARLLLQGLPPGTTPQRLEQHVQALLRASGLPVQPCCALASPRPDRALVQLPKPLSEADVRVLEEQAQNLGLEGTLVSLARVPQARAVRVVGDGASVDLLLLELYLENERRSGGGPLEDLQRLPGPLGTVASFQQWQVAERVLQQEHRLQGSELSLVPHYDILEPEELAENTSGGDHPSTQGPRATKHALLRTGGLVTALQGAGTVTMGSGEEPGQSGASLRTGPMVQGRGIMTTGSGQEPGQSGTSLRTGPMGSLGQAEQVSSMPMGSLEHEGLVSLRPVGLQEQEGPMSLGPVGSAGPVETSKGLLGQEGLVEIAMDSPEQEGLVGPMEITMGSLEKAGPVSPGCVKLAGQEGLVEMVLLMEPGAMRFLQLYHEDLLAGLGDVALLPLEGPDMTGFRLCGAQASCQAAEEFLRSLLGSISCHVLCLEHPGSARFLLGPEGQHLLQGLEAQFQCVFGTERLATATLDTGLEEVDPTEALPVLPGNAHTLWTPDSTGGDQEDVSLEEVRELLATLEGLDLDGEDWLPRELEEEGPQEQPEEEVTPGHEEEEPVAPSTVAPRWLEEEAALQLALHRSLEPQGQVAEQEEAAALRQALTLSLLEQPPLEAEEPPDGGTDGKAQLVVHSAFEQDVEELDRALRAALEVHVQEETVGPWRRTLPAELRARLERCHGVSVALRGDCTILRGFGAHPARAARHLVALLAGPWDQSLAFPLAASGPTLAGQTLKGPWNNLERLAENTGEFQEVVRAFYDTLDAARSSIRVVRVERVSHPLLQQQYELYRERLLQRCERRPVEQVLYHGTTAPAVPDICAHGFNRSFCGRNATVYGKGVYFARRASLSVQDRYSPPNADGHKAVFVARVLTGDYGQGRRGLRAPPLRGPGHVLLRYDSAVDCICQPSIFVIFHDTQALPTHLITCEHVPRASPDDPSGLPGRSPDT
Sequence of UniProt Q96KA5 (Q96KA5 whole entry, one chain of several): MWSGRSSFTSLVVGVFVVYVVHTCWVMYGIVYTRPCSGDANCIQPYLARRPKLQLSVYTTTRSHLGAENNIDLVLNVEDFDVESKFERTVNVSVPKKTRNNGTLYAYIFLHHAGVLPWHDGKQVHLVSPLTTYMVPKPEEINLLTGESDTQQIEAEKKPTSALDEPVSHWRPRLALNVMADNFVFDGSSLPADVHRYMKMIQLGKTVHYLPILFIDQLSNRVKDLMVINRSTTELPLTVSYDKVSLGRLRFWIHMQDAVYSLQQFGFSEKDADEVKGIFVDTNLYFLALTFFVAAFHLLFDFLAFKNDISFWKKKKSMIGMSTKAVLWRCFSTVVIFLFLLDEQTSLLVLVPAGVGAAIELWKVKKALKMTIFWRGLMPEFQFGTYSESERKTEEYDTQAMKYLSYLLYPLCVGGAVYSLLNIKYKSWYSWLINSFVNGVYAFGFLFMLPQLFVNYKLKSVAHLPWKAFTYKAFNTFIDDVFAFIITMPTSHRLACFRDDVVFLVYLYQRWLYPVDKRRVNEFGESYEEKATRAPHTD
Sequence of UniProt Q8N128 (Q8N128 whole entry, one chain of several): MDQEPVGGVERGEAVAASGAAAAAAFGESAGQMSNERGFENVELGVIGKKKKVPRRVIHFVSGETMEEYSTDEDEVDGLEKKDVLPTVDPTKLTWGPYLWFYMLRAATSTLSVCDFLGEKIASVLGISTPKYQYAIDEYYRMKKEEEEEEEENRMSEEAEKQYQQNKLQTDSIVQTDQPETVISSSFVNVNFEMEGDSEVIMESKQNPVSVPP
Sequence of UniProt P23528 (P23528 whole entry, one chain of several): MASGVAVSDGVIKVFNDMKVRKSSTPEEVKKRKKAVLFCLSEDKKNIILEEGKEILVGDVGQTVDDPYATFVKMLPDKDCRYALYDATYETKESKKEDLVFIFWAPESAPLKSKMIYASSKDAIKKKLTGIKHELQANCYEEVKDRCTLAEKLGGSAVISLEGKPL
Sequence of UniProt Q9Y4I1 (Q9Y4I1 whole entry, one chain of several): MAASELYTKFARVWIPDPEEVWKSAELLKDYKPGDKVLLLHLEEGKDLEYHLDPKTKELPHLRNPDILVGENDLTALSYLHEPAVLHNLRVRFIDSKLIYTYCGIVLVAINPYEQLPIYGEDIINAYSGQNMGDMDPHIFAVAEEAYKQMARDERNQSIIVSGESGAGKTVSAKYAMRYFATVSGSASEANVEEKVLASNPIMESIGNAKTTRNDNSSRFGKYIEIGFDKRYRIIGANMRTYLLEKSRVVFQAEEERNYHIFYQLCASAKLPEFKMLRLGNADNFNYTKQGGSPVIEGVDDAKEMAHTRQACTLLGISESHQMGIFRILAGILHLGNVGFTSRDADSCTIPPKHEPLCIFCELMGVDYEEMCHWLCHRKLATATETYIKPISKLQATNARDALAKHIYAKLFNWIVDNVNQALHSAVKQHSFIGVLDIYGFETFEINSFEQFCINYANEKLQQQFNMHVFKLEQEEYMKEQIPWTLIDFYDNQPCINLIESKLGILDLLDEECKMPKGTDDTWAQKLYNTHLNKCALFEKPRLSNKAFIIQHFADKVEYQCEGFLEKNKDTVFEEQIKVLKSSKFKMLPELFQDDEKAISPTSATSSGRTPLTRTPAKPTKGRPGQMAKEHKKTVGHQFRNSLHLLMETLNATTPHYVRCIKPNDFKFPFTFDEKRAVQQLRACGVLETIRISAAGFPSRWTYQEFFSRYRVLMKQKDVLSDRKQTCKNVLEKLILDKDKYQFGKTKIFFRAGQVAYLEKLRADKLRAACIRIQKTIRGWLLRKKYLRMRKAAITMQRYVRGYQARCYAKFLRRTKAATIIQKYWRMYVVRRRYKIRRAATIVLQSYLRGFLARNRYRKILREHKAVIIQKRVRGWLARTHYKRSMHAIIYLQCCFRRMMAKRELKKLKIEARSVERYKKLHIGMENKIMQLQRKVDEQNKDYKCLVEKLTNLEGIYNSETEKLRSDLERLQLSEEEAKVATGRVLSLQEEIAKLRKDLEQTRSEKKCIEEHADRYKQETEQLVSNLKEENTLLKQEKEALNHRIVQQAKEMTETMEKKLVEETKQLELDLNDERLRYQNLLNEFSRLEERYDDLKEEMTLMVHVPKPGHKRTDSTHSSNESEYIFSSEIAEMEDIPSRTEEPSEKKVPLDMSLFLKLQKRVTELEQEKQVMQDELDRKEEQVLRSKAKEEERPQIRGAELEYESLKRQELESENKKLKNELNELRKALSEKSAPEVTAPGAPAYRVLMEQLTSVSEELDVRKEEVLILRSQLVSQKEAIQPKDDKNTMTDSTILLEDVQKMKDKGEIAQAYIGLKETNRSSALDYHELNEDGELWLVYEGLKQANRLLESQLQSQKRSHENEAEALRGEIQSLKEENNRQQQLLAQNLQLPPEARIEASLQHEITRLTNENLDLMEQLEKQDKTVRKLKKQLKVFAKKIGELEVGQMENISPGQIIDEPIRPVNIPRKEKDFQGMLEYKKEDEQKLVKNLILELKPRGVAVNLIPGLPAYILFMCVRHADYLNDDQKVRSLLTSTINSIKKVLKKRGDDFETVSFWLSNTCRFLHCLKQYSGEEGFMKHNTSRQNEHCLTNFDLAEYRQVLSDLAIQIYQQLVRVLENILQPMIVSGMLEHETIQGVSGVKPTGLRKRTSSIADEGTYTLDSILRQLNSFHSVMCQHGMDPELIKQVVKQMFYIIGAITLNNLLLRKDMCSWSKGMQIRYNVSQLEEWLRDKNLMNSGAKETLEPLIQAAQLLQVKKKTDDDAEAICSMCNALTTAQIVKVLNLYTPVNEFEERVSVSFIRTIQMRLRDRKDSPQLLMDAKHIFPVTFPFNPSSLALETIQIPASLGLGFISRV
Sequence of UniProt Q9NQ29 (Q9NQ29 whole entry, one chain of several): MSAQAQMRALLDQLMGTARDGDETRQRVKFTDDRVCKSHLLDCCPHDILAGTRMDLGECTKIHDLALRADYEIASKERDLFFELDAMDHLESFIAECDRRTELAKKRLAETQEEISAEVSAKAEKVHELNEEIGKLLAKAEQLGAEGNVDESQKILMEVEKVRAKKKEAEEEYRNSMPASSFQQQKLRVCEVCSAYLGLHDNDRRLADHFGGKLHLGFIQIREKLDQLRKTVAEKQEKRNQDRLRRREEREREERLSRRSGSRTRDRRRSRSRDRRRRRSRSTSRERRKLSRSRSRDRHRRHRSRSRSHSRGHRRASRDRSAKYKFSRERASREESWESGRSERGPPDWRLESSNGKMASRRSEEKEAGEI

Target	NP40-soluble protein abundance (concentration: 0.1mM)	NP40-soluble protein abundance (concentration: 0.5mM)	NP40-soluble protein abundance (concentration: 1mM)	NP40-soluble protein abundance (concentration: 2mM)	NP40-soluble protein abundance (concentration: 4mM)	NP40-soluble protein abundance (concentration: 6mM)	NP40-soluble protein abundance (concentration: 8mM)	NP40-soluble protein abundance (concentration: 10mM)
A0A087WSW9|A0A087WSY9|E9PIR7|F8W809|Q16881|Q16881-2|Q16881-3|Q16881-4|Q16881-5|Q16881-6 (UniProt Q16881)	0.99 ± 0.03	1.01 ± 0.041	0.918 ± 0.026	0.928 ± 0.049	0.88 ± 0.037	0.9 ± 0.041	0.847 ± 0.022	0.854 ± 0.059
A0A087WU64|A6NMQ1|P09884 (UniProt P09884)	1.06 ± 0.025	1.07 ± 0.035	1.01 ± 0.047	1.02 ± 0.057	1.01 ± 0.033	0.994 ± 0.028	1.01 ± 0.051	0.973 ± 0.029
A0A0R4J2F3|Q9Y2S0|Q9Y2S0-2 (UniProt Q9Y2S0)	1.01 ± 0.075	0.925 ± 0.056	1.11 ± 0.2	1.16 ± 0.14	1.2 ± 0.17	1.17 ± 0.12	1.15 ± 0.21	1.24 ± 0.28
G3V394|Q9Y4I1-3 (UniProt Q9Y4I1)	1.28 ± 0.16	2.15 ± 0.36	2.39 ± 0.25	2.51 ± 0.3	2.65 ± 0.31	2.59 ± 0.39	2.5 ± 0.4	2.51 ± 0.36
F5H136|P17987 (UniProt P17987)	0.988 ± 0.02	1.07 ± 0.086	1.08 ± 0.12	1.11 ± 0.18	1.09 ± 0.2	1.1 ± 0.21	1.06 ± 0.19	1.02 ± 0.2
A8MQ02|J3KN01|P55196|P55196-3|P55196-5 (UniProt P55196)	1.15 ± 0.16	0.987 ± 0.079	1 ± 0.038	1.05 ± 0.14	1.18 ± 0.34	1.18 ± 0.21	1.16 ± 0.14	1.13 ± 0.078
A0A087WVC1|Q9BQ39 (UniProt Q9BQ39)	1.19 ± 0.051	1.25 ± 0.055	1.4 ± 0.089	1.89 ± 0.23	2.57 ± 0.26	3.29 ± 0.3	3.85 ± 0.56	4.45 ± 0.47
E9PKP7|E9PLT2|P17480|P17480-2 (UniProt P17480)	1.02 ± 0.025	1 ± 0.036	1.08 ± 0.025	1.2 ± 0.079	1.31 ± 0.074	1.45 ± 0.066	1.5 ± 0.053	1.87 ± 0.13
B1AL05|H0Y6Y8|H0YBU8|Q8N983|Q8N983-2|Q8N983-3|Q8N983-4|Q8N983-6|Q8N983-7 (UniProt Q8N983)	1.08 ± 0.21	1.07 ± 0.17	1.37 ± 0.45	1.75 ± 0.66	1.71 ± 0.69	1.57 ± 0.65	1.38 ± 0.47	1.59 ± 0.65
E9PP50|P23528 (UniProt P23528)	0.893 ± 0.054	0.906 ± 0.066	0.894 ± 0.066	0.823 ± 0.076	0.819 ± 0.068	0.839 ± 0.078	0.84 ± 0.066	0.821 ± 0.081
D6RIH7|Q9UM22 (UniProt Q9UM22)	0.918 ± 0.11	0.931 ± 0.14	0.91 ± 0.12	0.896 ± 0.13	0.902 ± 0.12	0.908 ± 0.13	0.88 ± 0.085	0.889 ± 0.11
F8VU90|Q9NYL4|Q9NYL4-2 (UniProt Q9NYL4)	0.972 ± 0.06	0.968 ± 0.052	1.04 ± 0.018	1.03 ± 0.065	1.05 ± 0.033	0.996 ± 0.078	0.922 ± 0.041	0.995 ± 0.065
B8ZZ10|Q9NQ29|Q9NQ29-2|Q9NQ29-3 (UniProt Q9NQ29)	1.26 ± 0.045	1.75 ± 0.11	1.91 ± 0.18	1.95 ± 0.12	1.98 ± 0.12	2.09 ± 0.14	2.21 ± 0.28	2.22 ± 0.28
G3V583|Q8N128|Q8N128-2 (UniProt Q8N128)	0.912 ± 0.089	0.928 ± 0.084	0.869 ± 0.13	0.94 ± 0.16	0.887 ± 0.16	0.861 ± 0.14	0.87 ± 0.1	0.902 ± 0.14
A0A087WZV8|A0A0G2JN66 (UniProt P01850)	1.02 ± 0.032	1.04 ± 0.034	1.002 ± 0.0081	1.01 ± 0.042	1.01 ± 0.036	0.98 ± 0.023	0.977 ± 0.04	0.976 ± 0.046
A0A087WWS1|Q96FV9 (UniProt Q96FV9)	1.1 ± 0.016	1.24 ± 0.086	1.41 ± 0.19	1.76 ± 0.41	2.08 ± 0.62	2.26 ± 0.76	2.37 ± 0.83	2.4 ± 0.91
C9JWC4|Q8NCD3|Q8NCD3-2|Q8NCD3-3 (UniProt Q8NCD3)	1.07 ± 0.053	1.12 ± 0.041	1.15 ± 0.069	1.18 ± 0.025	1.19 ± 0.15	1.18 ± 0.067	1.2 ± 0.055	1.13 ± 0.081
B3KS98|O15372 (UniProt O15372)	0.992 ± 0.07	1.01 ± 0.088	1.03 ± 0.075	1.08 ± 0.15	1.27 ± 0.25	1.42 ± 0.28	1.6 ± 0.34	1.8 ± 0.36
A0A087X1E4|P53365|P53365-3 (UniProt P53365)	0.956 ± 0.05	0.853 ± 0.057	0.972 ± 0.052	0.963 ± 0.08	0.913 ± 0.088	0.906 ± 0.1	0.861 ± 0.14	0.889 ± 0.068
A0A087WWH3|Q9NZM4|Q9NZM4-2 (UniProt Q9NZM4)	1.06 ± 0.018	0.989 ± 0.1	1.16 ± 0.19	1.22 ± 0.1	1.22 ± 0.15	1.13 ± 0.33	1.2 ± 0.44	1.33 ± 0.38
E7EN86|P52747|P52747-2|P52747-3 (UniProt P52747)	1.06 ± 0.038	1.03 ± 0.024	0.988 ± 0.058	0.94 ± 0.013	0.988 ± 0.076	0.939 ± 0.055	1.03 ± 0.013	1.02 ± 0.045
E9PCH4|Q8TEU7|Q8TEU7-4 (UniProt Q8TEU7+E9PCH4)	0.967 ± 0.021	0.9825 ± 0.0063	0.968 ± 0.023	0.96 ± 0.02	0.981 ± 0.016	0.969 ± 0.038	1.0058 ± 0.00029	0.9592 ± 0.0034
E9PK67|E9PNI7|Q53GL7 (UniProt Q53GL7)	1.05 ± 0.097	1.06 ± 0.12	0.954 ± 0.041	1.01 ± 0.15	0.982 ± 0.12	0.935 ± 0.11	0.949 ± 0.019	0.949 ± 0.08
B8ZZU6|E9PBF9|P15336-5|P15336 (UniProt P15336)	0.868 ± 0.086	0.907 ± 0.044	0.969 ± 0.14	0.943 ± 0.078	0.899 ± 0.011	0.899 ± 0.045	0.906 ± 0.1	0.955 ± 0.078
E9PEN0|Q8WYH8|Q8WYH8-2 (UniProt Q8WYH8)	1.1 ± 0.098	1.07 ± 0.16	1.26 ± 0.41	1.19 ± 0.26	1.33 ± 0.3	1.5 ± 0.35	1.48 ± 0.39	2 ± 0.59
H0UI80|Q8IXH7|Q8IXH7-4|X6RLT1 (UniProt X6RLT1+Q8IXH7+H0UI80)	1.01 ± 0.017	0.973 ± 0.038	0.965 ± 0.024	0.968 ± 0.012	0.981 ± 0.011	0.978 ± 0.01	0.97 ± 0.039	0.95 ± 0.0096
A0A087X1B9|P02792 (UniProt P02792)	1.09 ± 0.16	1.03 ± 0.21	1.44 ± 0.11	1.55 ± 0.054	1.64 ± 0.14	1.465 ± 0.0048	1.43 ± 0.17	1.68 ± 0.12
G5E9Z2|Q96KA5|Q96KA5-2 (UniProt Q96KA5)	1.09 ± 0.049	1.07 ± 0.017	1.02 ± 0.042	0.983 ± 0.034	0.989 ± 0.016	0.971 ± 0.039	0.974 ± 0.035	0.96 ± 0.04
F2Z2Y4|O00764|O00764-2 (UniProt O00764)	1 ± 0.072	1.01 ± 0.09	0.942 ± 0.055	0.918 ± 0.095	0.905 ± 0.071	0.91 ± 0.08	0.88 ± 0.063	0.868 ± 0.086
B4DTS2|Q9BZL6 (UniProt Q9BZL6)	1.02 ± 0.021	1.04 ± 0.034	0.992 ± 0.053	1.02 ± 0.055	1 ± 0.059	0.97 ± 0.031	0.946 ± 0.045	0.946 ± 0.033
